The target in assay [1] is CCAAT/enhancer-binding protein beta (Homo sapiens) (UniProt P17676). Briefly: ATG_C_EBP_CIS: Attagene CIS-FACTORIAL HepG2 Assay for human CCAAT/Enhancer Binding Protein (C/EBP) beta (AID 2282927). To be noted: HepG2 Attagene cis-factorial transcription factor reporter; actives raise or lower the signal. In a few lines: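 Changes in reporter mRNA, rather than exogenous chimeric receptor activity, reflect native C/EBP signalling in transfected HepG2 cells dosed for 24 h; transcripts are detected by RT-PCR and capillary electrophoresis.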

The nature of assay [2]: ATG_CMV_CIS: Attagene CIS-FACTORIAL HepG2 Assay for human CMV (Internal Marker) (AID 2282928).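 Further: endpoint acts as a background internal control marker rather than a target.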 The settings on record: HepG2 CMV promoter reporter, transcription factor profiling; actives raise or lower the signal. In a few lines:
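Endogenous transcription factor activity read in HepG2 via transfected cis-promoter reporter units. After 24 h dosing, reporter mRNA measured by RT-PCR/capillary electrophoresis; gain or loss of signal fit relative to DMSO.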

Assay [3] in a line: ATG_AP_2_CIS: Attagene CIS-FACTORIAL HepG2 Assay for human Activator Protein 2 (AP-2) (AID 2282932). To be noted: HepG2 AP-2 cis-reporter, Attagene transcription factor profiling; actives raise or lower the signal. In a few lines:
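Step one: transient transfection of HepG2 with reporter transcription units. Step two: 24 h chemical exposure. Step three: RNA extraction, RT-PCR, labelled fragment analysis by capillary electrophoresis; DMSO serves as baseline.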

Assay [4] in a line: ATG_BRE_CIS: Attagene CIS-FACTORIAL HepG2 Assay for human Bone Morphogenetic Protein (BMP) Response Element (BRE) (AID 2282933). The settings on record: HepG2 BMP response element reporter, Attagene transcription factor profiling; actives raise or lower the signal. The gist of the method: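 Gain- or loss-of-signal was derived by bidirectional fitting against DMSO controls. The signal came from reporter mRNA, measured by RT-PCR and capillary electrophoresis, in HepG2 cells transiently carrying multiple reporter units and dosed for 24 h.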

Assay [5] addresses Transcription factor E2F1 (Homo sapiens) (UniProt Q01094). Briefly: ATG_E2F_CIS: Attagene CIS-FACTORIAL HepG2 Assay for human E2F Transcription Factor 1 (AID 2282935). To be noted: HepG2 Attagene cis-reporter, E2F reporter RNA transcripts; actives raise or lower the signal. The gist of the method:
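Total RNA from 24 h-treated, reporter-transfected HepG2 cells undergoes DNase I treatment, oligo(dT) reverse transcription, PCR and 6-FAM primer extension before capillary electrophoresis.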

Assay [6] in a line: ATG_E_Box_CIS: Attagene CIS-FACTORIAL HepG2 Assay for human Enhancer Box (E-box) (AID 2282936). The settings on record: HepG2 E-box cis-reporter transcription, actives raise or lower the signal. The gist of the method:
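DMSO served as negative control and baseline for bidirectional fitting. Human hepatoma HepG2 cells, transiently transfected with cis-reporter constructs, were dosed 24 h; reporter mRNA read by RT-PCR and capillary electrophoresis.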

The nature of assay [7]: ATG_M_61_CIS: Attagene CIS-FACTORIAL HepG2 Assay for M61 Transcription Factor (Internal Marker) (AID 2282937). To be noted: HepG2 Attagene CIS-FACTORIAL M61 internal marker reporter; actives raise or lower the signal. In a few lines: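 Transfect HepG2 with MRTUs; dose 24 h; isolate RNA; reverse-transcribe with DNase I treatment; PCR-amplify, FAM-label and cut with HpaI for 2 h at 37 C; resolve by CE. Bidirectional fitting against DMSO.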

The nature of assay [8]: ATG_EGR_CIS: Attagene CIS-FACTORIAL HepG2 Assay for human Early Growth Response 1 (EGR1) (AID 2282938). To be noted: HepG2 Attagene CIS-FACTORIAL EGR reporter mRNA; actives raise or lower the signal. In a few lines:
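After a 24 h treatment of transiently transfected HepG2 cells, total RNA was reverse-transcribed and reporter sequences PCR-amplified, labelled and run on capillary electrophoresis. Reporters sit under cis-regulatory promoters sensing endogenous factors.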

The target in assay [9] is Cellular tumor antigen p53 (Homo sapiens) (UniProt P04637). Nature of the assay: TOX21_p53_BLA_p3_ratio: Tox21 HCT-116 p53 Agonism Beta-lactamase Assay, Ratio, Phase 3 (AID 2283596; active means hit-call score of the fitted dose curve at least 0.9, where 1 is the maximum). In a few lines:
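HCT116 p53-bla cells (4000/well) given compound in DMSO (217-fold dilution) after 5 h, incubated 16 h at 37C. CCF4-AM substrate 2 h at room temperature; 460/530 nm emission ratio, gain fitted against DMSO.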

Assay [10] in a line: TOX21_p53_BLA_p4_viability: Viability Assessment in the Tox21 HCT-116 p53 Agonism Beta-lactamase Assay, Phase 4 (AID 2283597; active means hit-call score of the fitted dose curve at least 0.9, where 1 is the maximum;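 further: hits lower the luminescence signal meaning cytotoxicity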). The gist of the method:
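We seeded HCT116 p53 reporter cells at 4000/well and waited 5 h. We then added compounds in DMSO at a 217-fold dilution and incubated for 16 h. Viability was read as CellTiter-Glo luminescence after 30 min at RT.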

Assay [11] is described as follows: TOX21_p53_BLA_p5_viability: Viability Assessment in the Tox21 HCT-116 p53 Agonism Beta-lactamase Assay, Phase 5 (AID 2283600; active means hit-call score of the fitted dose curve at least 0.9, where 1 is the maximum). In a few lines: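 Compounds, pinned from DMSO at 217-fold dilution, were left on the cells for 16 h. The viability endpoint was ATP content measured by CellTiter-Glo luminescence, where falling signal reflects cytotoxicity.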
The target of assay [12] is Cellular tumor antigen p53 (Homo sapiens) (UniProt P04637). Nature of the assay: TOX21_p53_BLA_p4_ratio: Tox21 HCT-116 p53 Agonism Beta-lactamase Assay, Ratio, Phase 4 (AID 2283601; active means hit-call score of the fitted dose curve at least 0.9, where 1 is the maximum). The gist of the method:
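Signal is the blue/green (460nm/530nm) ratio of cleaved versus uncleaved CCF4-AM substrate, read after 2 h substrate loading. Cells were HCT116 carrying the p53-responsive beta-lactamase reporter, dosed 16 h at 37C, 5% CO2; CellTiter-Glo measured in parallel.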

A short description of assay [13]: CCTE_Harrill_HTTr_Viability_MCF7: CCTE's 6-hour Cell Viability Assessment for the High-Throughput Transcriptomics (HTTr) Platform, in MCF-7 cells cultured in DMEM + 10% fetal bovine serum, Harrill Lab (AID 2284010). The gist of the method:
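Membrane integrity was scored by high-content imaging of propidium iodide dye exclusion after a 6 h exposure across an eight-point dilution series. Data were fitted bidirectionally relative to DMSO as negative control and baseline.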

Assay [14] in a line: CCTE_Harrill_HTTr_Apoptosis_MCF7: CCTE's 6-hour Apoptosis Assessment for the High-Throughput Transcriptomics (HTTr) Platform, in MCF-7 cells cultured in DMEM + 10% fetal bovine serum, Harrill Lab (AID 2284011). In a few lines: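 Read-out: CellEvent Caspase 3/7 Green signal by high content imaging, gain-of-signal indicating apoptosis. MCF-7 cells, DMEM + 10% FBS, eight-point dilution series, 6 h exposure. Curves fitted bidirectionally relative to DMSO negative control.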

Assay [15] is described as follows: TOX21_p53_BLA_p2_viability: Viability Assessment in the Tox21 HCT-116 p53 Agonism Beta-lactamase Assay, Phase 2 (AID 2283591; active means hit-call score of the fitted dose curve at least 0.9, where 1 is the maximum;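 further: compound exposure lasted 16 h at 37 °C; actives lower the ATP signal meaning cytotoxicity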). The gist of the method:
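Cytotoxicity readout: CellTiter-Glo ATP luminescence, 30 min at room temperature, after the beta-lactamase read. Cells were HCT116 exposed 16 h at 37C to compounds pin-transferred at 217-fold dilution from DMSO stocks.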

For assay [16], the target named is Cellular tumor antigen p53 (Homo sapiens) (UniProt P04637). Nature of the assay: TOX21_p53_BLA_p2_ratio: Tox21 HCT-116 p53 Agonism Beta-lactamase Assay, Ratio, Phase 2 (AID 2283592; active means hit-call score of the fitted dose curve at least 0.9, where 1 is the maximum). In a few lines: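 In this cell-based reporter format, HCT116 cells were dosed with chemicals delivered from DMSO by 217-fold dilution and incubated 16 h at 37C. Emission at 460 and 530 nm after 2 h CCF4-AM loading provided the ratio, fitted upward versus DMSO.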

Assay [17] shares this target. Briefly: TOX21_p53_BLA_p5_ratio: Tox21 HCT-116 p53 Agonism Beta-lactamase Assay, Ratio, Phase 5 (AID 2283599; active means hit-call score of the fitted dose curve at least 0.9, where 1 is the maximum). In a few lines:
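Beta-lactamase reporter ratio (blue 460 nm over green 530 nm, 405 nm excitation) after 2 h CCF4-AM loading, in HCT-116 cells exposed 16 h at 37 C to compounds pinned at 217-fold dilution. Increases relative to DMSO baseline scored.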

The nature of assay [18]: TOX21_p53_BLA_p3_viability: Viability Assessment in the Tox21 HCT-116 p53 Agonism Beta-lactamase Assay, Phase 3 (AID 2283593; active means hit-call score of the fitted dose curve at least 0.9, where 1 is the maximum;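 further: cells exposed to compound for 16 h before reading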). The gist of the method:
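Cellular ATP was quantified by CellTiter-Glo luminescence, read after 30 min at room temperature. Beforehand, HCT116 cells (4000/well) received compound 5 h post-seeding, 217-fold diluted from DMSO, then incubated 16 h at 37C.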

For assay [19], the target named is bovine Estrogen Receptor (ER), ESR1 (gene 407238) (UniProt P49884). Nature of the assay: NVS_NR_bER: NovaScreen (NVS) Nuclear Receptor Binding Assay for bovine Estrogen Receptor (ER) (AID 2283345; active means hit-call score of the fitted dose curve at least 0.9, where 1 is the maximum;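 further: actives lower the bound radioligand count which means they displace the ER ligand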). In a few lines:
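Bovine uterine membranes; tritiated or iodinated radioligand; competitive displacement; 18 h; scintillation read; DMSO negative control; 25 uM duplicates, then concentration series for actives.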

For assay [20], the target named is Estrogen receptor (Homo sapiens) (UniProt P03372). Briefly: NVS_NR_hER: NovaScreen (NVS) Nuclear Receptor Binding Assay for human Estrogen Receptor (ER) (AID 2283348; active means hit-call score of the fitted dose curve at least 0.9, where 1 is the maximum). The gist of the method: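 Scintillation signal from bound radioligand was measured 18 hours after chemical addition to cell-free MCF7 protein extracts, with DMSO as baseline. Activity was scored as signal loss; compounds ran first at 25 uM in duplicate.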

“And” between values parts separate entries of the source, which are not always exact repeats. Equal entries are not always repeated. Inconclusive results are not listed. A structure can be active in one record and inactive in another. The source made the active and inactive calls. How the source made its calls, unless noted: active means hit-call score of the fitted dose curve at least 0.9, where 1 is the maximum; inactive means score below 0.9.

Sequence of Transcription factor E2F1 (Homo sapiens) (Q01094 whole entry, looked up): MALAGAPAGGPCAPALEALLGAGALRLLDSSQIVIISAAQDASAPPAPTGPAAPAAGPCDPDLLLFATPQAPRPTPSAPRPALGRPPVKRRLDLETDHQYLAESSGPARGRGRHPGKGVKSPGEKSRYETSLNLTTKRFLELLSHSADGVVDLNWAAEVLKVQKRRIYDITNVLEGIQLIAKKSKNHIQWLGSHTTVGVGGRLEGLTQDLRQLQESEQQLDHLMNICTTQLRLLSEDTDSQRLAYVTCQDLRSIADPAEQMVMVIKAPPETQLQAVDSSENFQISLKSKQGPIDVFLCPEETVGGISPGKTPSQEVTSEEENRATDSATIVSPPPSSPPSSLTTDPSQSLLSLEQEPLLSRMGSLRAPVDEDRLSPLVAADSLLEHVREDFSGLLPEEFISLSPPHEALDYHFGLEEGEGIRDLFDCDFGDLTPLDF
Sequence of Cellular tumor antigen p53 (Homo sapiens) (P04637 whole entry, looked up): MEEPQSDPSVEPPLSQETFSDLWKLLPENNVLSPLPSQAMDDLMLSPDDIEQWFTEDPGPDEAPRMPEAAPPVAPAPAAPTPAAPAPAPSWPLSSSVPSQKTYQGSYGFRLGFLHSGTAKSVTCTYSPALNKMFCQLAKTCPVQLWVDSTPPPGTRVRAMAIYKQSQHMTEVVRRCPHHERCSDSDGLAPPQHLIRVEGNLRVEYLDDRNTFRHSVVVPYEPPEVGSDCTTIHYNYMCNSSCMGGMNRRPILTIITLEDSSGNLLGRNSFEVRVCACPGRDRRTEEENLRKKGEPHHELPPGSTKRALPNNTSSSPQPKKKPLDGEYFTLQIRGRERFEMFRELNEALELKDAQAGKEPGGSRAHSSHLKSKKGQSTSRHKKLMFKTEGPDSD
Sequence of CCAAT/enhancer-binding protein beta (Homo sapiens) (P17676 whole entry, looked up): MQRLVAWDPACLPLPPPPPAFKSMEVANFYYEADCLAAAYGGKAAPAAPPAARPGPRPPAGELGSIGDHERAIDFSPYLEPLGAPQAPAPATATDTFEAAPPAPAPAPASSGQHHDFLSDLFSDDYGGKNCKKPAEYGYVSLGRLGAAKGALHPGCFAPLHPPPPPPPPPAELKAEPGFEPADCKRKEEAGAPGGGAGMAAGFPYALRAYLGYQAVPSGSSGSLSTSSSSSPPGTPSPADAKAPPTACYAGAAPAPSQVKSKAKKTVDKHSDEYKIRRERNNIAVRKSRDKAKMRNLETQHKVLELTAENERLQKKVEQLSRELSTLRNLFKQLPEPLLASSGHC
Sequence of Estrogen receptor (Homo sapiens) (P03372 whole entry, looked up): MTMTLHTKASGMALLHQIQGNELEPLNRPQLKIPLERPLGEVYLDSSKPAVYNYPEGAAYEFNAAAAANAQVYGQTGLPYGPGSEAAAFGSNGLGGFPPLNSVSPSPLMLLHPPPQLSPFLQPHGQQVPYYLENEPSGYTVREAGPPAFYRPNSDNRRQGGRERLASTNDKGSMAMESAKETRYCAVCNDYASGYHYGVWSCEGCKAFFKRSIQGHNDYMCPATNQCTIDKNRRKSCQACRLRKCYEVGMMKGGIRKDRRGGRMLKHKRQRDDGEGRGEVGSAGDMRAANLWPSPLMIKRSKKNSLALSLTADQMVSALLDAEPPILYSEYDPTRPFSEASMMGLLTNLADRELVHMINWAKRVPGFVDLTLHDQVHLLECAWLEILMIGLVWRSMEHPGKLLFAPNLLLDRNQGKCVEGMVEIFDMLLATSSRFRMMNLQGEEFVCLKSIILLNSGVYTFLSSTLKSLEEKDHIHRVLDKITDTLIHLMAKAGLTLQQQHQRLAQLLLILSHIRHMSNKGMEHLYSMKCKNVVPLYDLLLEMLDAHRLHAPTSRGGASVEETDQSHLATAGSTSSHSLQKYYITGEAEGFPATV
Sequence of bovine Estrogen Receptor (ER), ESR1 (gene 407238) (P49884 whole entry, looked up): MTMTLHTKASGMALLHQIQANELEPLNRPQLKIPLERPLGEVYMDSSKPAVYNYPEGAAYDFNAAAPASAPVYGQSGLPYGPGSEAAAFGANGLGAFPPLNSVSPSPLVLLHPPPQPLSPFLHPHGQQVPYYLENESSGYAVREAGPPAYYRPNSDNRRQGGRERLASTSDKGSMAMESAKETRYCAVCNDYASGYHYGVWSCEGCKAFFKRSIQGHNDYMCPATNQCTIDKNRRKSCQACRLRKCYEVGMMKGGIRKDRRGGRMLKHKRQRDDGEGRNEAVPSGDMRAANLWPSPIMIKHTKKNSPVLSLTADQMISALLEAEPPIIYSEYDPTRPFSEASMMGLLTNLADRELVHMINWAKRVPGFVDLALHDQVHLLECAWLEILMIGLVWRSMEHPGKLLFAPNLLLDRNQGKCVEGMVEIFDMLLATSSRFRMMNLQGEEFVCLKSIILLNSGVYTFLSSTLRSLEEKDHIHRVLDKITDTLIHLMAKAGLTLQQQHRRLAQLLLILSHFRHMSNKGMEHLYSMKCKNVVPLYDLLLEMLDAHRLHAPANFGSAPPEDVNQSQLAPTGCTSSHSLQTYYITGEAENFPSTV

Regarding `CN(C)N=Nc1ccccc1`, the result in assay [1], in [2], in assay [3], in assay [4], in [5] and in assay [6] was inactive. The compound was called inactive in assay [7], in assay [8], in assay [9], in [10], in assay [11] and in [12].
As to `COc1ccc2ccccc2c1`, the outcome in assay [1], in assay [2], in assay [3], in assay [4], in assay [5] and in [6] was inactive. The compound was classed as inactive in [7], in [8], in assay [13] and in assay [14].
With `CCO[Si](CCCN)(OCC)OCC`, the outcome in assay [1], in [2], in assay [3], in assay [4], in [5] and in assay [6] was inactive. The compound was called inactive in assay [7], in assay [8], in assay [15], in assay [16], in assay [9] and in [10]. The outcome in assay [17], in assay [11] and in [12] was inactive.
Broadly, the AC50 is the concentration at which the activity in the assay is half-maximal. As for `CCCc1c(OCCCCc2nn[nH]n2)ccc(C(C)=O)c1O`, the outcome in assay [1], in assay [3], in assay [5], in [6], in [7] and in assay [8] was inactive. Also, the compound was classed as inactive in assay [15], in assay [18], in assay [9], in [10], in assay [17] and in assay [11]. In addition, the result in [12], in [13] and in assay [14] was inactive. Besides, the AC50 was 135 µM (active) in [2]; 180 µM (active) in assay [4]; 73.1 µM (active) and 19.2 µM (active) in assay [16]; 30.1 µM (active) in [9]; 26.6 µM (active) in [17]; 25.2 µM (active) in assay [12].
With `O=C(C1CCCCC1)N1CC(=O)N2CCc3ccccc3C2C1` (stereo unspecified), the result in assay [1], in assay [2], in [3], in assay [4], in assay [5] and in assay [6] was inactive. Besides, the result in [7], in assay [8], in assay [13] and in [14] was inactive.
For the compound `CCCCCCCCCCCCSC#N`, the call in assay [19], in assay [20], in assay [16], in assay [18], in assay [9] and in [10] was inactive.
For `CC[N+](CC)(CC(=O)Nc1c(C)cccc1C)Cc1ccccc1`, the result in [1], in assay [2], in [3], in assay [4], in [5] and in [6] was inactive. The call in assay [7] and in assay [8] was inactive.
Regarding `CCCCC(CC)COC(=O)C=Cc1ccc(OC)cc1` (stereo unspecified), the compound was called inactive in assay [15], in [16], in assay [18], in [9], in assay [10] and in assay [17]. The compound was classed as inactive in [11], in assay [13] and in [14].

For the origin of these results see PubChem BioAssay (EPA / NIEHS).
